# Test results from the supplement of paper PMC10849652.
# Of roughly 7,900 targets only a part is listed; those with a hit were picked by preference. About 0.6% of all pairs of compound and target were hits. A number with no mark means an inactive call.
# How the values were obtained:
# Test in all cases: log2 fold change, soluble protein after heating vs DMSO (PISA); higher = thermal stabilisation; K562 cells, 10 uM, 30 min; active = over 0.2 and 3.5 SD of the protein, either way, in both replicates (recomputed)
# [1] = compound: C#Cc1cccc(Nc2ncnc3cc(OCCOC)c(OCCOC)cc23)c1 [erlotinib]
# Outline: (§1)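 Values are thermal stability changes relative to control samples and are taken from duplicates. They are stated as log2 fold changes. Before quantification by TMTpro 16plex LC-MS/MS with equalised channel sums, K562 cells at 2×10^6 cells/mL were treated with 10 μM compound for 30 min, heated in aliquots for 3 min across 48°C-58°C, pooled, extracted in PBS with 0.5% NP-40 at 4°C, and centrifuged at 21,000xg for 90 min to give the soluble supernatant.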
# [2] = compound: C/C(=N\NC(=O)C1=CC(=CC=C1)S(=O)(=O)N2CCOCC2)/C3=C(C=CC(=C3)Cl)O
# Outline: as §1
# [3] = compound: C1=CC(=C(C=C1Cl)C2=NC3=NC=CN=C3C(=N2)NC4=CC=NC=C4)F
# Outline: as §1
# [4] = compound: C1=CC(=CC=C1C2=NC3=C(N2)C=C(C=C3)C(=O)N)OC4=CC=C(C=C4)Cl
# Outline: as §1
# [5] = compound: C1=CC2=C(C=CC(=C2)/C=C\3/C(=O)NC(=NCC4=CC=CS4)S3)N=C1
# Outline: as §1
# [6] = compound: C1=CC2=NC=CN=C2C=C1/C=C/3\C(=O)NC(=O)S3
# Outline: as §1
# [7] = compound: C1=CC=C(C=C1)C2=NC(=C(N2)C3=CC=NC=C3)C4=CC(=C(C=C4)Cl)O
# Outline: as §1
# [8] = compound: C1=CC=C2C(=C1)C3=NNC4=CC=CC(=C43)C2=O
# Outline: as §1
# [9] = compound: C1CCN(C1)C(=O)NC2=CC=CC(=C2)NC3=NC=C(C(=N3)NCCC4=CN=CN4)Br
# Outline: as §1
# [10] = compound: C1CN(CCC1(CC2=CC=C(C=C2)Cl)N)C3=NC=NC4=C3C=CN4
# Outline: as §1
# [11] = compound: C1COCCN1CCN2C3=CC=CC=C3N=C2NC(=O)C4=CC(=CC=C4)[N+](=O)[O-] [IRAK-1-4 Inhibitor I]
# Outline: as §1
# [12] = compound: C=CC(=O)N1CCC[C@@H](n2nc(-c3ccc(Oc4ccccc4)cc3)c3c(N)ncnc32)C1 [ibrutinib]
# Outline: as §1
# [13] = compound: CC(=O)c1cnc2ccc(-c3cc(Cl)c(O)c(Cl)c3)nc2c1N[C@H]1CC[C@H](CN(C)C)CC1
# Outline: as §1
# [14] = compound: CC(C)(C)Cn1c(N)nc2ccc(-c3[nH]c(C(C)(C)C)nc3-c3ccc(F)cc3)nc21 [ralimetinib]
# Outline: as §1
# [15] = compound: CC(C)(O)CC(=O)NCCn1ccc2ncnc(Nc3ccc(Oc4cccc(C(F)(F)F)c4)c(Cl)c3)c21
# Outline: as §1
# [16] = compound: CC(C)C1=C2N=C(C=C(N2N=C1)NCC3=CC=CC=C3)NCCCCCCN
# Outline: as §1
# [17] = compound: CC(C)C[C@@H](C=O)NC(=O)[C@H](CC(C)C)NC(=O)[C@H](CC(C)C)NC(=O)OCc1ccccc1
# Outline: as §1
# [18] = compound: CC(C)N(C[C@H]1O[C@@H](n2cnc3c(N)ncnc32)[C@H](O)[C@@H]1O)[C@H]1C[C@@H](CCc2nc3cc(C(C)(C)C)ccc3[nH]2)C1 [pinometostat]
# Outline: as §1
# [19] = compound: CC1=C(C(CC(=O)N1)C2=CC=C(C=C2)C(F)(F)F)C(=O)NC3=C(C=C4C(=C3)C=NN4)F
# Outline: as §1
# [20] = compound: CC1=C(C2=C(C=C1)C(=O)C3=CC=CC=C3N2CCCN)C
# Outline: as §1
# Chain of UniProt Q96LU5 (Q96LU5 whole entry, looked up): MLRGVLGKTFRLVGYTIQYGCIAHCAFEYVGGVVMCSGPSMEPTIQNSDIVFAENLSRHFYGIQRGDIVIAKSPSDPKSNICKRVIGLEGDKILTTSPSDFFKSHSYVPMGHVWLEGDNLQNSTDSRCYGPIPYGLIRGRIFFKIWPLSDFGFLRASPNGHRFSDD
# Chain of UniProt Q16891 (Q16891 whole entry, looked up): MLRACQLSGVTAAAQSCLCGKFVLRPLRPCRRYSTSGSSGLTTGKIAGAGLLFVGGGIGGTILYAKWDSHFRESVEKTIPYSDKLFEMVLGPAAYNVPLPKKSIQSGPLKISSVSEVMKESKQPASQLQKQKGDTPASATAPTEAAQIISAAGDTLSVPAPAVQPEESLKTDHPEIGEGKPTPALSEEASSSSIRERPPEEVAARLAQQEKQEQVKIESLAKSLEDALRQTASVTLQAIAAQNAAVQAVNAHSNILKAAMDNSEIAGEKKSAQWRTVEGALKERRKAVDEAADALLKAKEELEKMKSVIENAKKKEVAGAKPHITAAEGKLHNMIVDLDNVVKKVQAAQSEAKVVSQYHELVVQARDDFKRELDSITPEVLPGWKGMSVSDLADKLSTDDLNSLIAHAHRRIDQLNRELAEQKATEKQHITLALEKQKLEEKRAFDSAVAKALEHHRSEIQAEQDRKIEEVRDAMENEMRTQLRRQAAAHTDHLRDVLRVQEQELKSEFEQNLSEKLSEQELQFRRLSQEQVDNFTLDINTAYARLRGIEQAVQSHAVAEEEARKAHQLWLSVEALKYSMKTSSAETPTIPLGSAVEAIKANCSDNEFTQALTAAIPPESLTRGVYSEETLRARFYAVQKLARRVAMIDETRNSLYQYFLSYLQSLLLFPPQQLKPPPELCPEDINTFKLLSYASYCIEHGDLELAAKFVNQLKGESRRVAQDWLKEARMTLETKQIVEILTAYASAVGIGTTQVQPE
# Chain of UniProt Q9H1H9 (Q9H1H9 whole entry, looked up): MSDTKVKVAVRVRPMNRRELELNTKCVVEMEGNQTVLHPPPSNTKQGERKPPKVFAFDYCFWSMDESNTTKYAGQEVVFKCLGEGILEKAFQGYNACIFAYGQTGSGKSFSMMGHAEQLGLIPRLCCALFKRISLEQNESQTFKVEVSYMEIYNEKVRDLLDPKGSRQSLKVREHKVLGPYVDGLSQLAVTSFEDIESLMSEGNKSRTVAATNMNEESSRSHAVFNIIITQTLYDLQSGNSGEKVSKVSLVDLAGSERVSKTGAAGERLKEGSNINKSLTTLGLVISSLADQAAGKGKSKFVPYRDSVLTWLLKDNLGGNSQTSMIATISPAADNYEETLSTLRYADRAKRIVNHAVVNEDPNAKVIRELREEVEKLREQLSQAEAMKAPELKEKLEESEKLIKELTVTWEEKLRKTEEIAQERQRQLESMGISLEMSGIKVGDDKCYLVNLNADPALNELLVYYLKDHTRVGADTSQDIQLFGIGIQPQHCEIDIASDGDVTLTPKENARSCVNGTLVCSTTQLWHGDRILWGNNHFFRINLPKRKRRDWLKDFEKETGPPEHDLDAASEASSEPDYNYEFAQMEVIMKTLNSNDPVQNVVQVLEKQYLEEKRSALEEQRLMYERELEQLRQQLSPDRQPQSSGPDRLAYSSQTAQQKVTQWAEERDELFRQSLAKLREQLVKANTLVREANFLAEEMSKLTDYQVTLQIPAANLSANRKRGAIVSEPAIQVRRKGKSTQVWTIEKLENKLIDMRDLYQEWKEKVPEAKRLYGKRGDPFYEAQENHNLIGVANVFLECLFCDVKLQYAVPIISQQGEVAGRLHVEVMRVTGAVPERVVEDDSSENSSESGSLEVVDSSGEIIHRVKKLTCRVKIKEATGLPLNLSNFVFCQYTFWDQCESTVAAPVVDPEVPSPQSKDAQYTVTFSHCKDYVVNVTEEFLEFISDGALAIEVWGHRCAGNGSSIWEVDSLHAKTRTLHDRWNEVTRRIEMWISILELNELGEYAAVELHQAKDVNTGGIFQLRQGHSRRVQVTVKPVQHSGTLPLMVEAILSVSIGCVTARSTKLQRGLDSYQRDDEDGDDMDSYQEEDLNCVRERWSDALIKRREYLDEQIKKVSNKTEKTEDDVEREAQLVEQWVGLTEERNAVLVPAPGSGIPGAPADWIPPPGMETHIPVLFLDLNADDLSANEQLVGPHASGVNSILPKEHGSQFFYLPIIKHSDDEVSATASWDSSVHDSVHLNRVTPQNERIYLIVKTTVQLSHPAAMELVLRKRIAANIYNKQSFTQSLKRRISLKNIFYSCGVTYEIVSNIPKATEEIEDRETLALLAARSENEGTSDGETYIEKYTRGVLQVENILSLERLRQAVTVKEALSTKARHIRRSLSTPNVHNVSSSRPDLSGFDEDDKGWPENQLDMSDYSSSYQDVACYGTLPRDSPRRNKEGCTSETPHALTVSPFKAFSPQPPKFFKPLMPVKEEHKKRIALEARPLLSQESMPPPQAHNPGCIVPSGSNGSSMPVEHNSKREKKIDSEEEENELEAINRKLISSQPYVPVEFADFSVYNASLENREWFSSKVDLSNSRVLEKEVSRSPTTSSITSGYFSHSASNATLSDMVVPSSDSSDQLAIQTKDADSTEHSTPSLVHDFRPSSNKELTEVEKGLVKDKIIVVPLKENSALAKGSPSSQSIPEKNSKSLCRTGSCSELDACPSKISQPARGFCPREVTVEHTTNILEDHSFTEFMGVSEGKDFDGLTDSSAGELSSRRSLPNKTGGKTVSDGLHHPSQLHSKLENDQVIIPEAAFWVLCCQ
# Chain of UniProt Q9H0C8 (Q9H0C8 whole entry, looked up): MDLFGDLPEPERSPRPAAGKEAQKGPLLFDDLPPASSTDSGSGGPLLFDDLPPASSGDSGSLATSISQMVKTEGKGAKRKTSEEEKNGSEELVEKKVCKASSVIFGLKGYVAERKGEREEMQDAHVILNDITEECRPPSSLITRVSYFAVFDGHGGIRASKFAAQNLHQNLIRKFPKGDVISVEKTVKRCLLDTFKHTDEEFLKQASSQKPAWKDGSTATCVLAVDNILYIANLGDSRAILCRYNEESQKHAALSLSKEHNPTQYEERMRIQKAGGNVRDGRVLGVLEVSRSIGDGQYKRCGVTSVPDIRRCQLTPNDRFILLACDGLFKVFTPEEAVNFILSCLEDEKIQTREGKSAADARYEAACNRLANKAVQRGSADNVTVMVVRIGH
# Chain of UniProt Q7LBC6 (Q7LBC6 whole entry, looked up): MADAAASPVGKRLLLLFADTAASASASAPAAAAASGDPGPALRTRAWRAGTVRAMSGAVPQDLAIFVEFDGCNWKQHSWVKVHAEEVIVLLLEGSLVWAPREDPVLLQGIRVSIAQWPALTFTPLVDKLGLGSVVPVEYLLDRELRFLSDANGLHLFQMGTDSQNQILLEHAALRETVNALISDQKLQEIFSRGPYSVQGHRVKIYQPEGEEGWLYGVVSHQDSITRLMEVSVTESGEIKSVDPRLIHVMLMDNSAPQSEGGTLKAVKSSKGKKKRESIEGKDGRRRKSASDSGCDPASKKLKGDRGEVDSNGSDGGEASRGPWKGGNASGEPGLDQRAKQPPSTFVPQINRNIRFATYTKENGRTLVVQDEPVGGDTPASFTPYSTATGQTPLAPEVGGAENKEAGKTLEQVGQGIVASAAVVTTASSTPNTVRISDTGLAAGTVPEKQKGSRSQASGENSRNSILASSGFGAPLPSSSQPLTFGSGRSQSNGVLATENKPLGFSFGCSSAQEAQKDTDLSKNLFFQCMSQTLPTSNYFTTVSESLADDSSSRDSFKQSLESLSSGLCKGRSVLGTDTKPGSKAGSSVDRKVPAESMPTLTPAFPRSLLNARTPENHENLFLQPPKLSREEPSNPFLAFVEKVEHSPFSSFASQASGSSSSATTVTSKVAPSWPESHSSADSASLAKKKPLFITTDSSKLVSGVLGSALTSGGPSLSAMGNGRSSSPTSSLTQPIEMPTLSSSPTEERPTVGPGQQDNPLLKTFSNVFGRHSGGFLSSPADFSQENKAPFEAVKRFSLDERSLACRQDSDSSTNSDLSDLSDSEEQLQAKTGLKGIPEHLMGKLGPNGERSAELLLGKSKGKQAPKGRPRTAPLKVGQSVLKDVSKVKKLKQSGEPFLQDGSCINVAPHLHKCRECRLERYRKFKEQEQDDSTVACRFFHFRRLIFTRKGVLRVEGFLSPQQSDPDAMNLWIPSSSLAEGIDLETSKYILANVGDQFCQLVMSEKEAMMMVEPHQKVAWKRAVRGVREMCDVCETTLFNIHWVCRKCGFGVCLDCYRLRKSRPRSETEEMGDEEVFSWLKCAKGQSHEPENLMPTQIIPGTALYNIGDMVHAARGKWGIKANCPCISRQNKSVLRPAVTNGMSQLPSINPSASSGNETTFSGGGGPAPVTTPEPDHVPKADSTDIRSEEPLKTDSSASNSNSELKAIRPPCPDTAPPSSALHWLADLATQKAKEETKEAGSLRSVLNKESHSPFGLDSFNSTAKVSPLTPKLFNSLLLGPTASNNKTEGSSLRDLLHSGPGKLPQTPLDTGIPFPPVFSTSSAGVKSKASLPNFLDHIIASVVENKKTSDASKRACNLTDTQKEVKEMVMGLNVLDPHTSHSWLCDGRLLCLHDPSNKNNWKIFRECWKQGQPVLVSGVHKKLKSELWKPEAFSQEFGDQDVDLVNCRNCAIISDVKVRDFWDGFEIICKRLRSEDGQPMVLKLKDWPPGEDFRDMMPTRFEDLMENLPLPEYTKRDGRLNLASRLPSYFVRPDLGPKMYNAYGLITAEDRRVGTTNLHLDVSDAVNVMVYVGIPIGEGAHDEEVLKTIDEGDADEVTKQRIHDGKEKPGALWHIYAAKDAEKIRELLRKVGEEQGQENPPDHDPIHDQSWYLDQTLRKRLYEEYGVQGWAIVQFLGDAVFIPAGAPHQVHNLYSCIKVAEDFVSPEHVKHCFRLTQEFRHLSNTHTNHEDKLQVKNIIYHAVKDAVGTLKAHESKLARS
Target,log2 fold change [1],log2 fold change [2],log2 fold change [3],log2 fold change [4],log2 fold change [5],log2 fold change [6],log2 fold change [7],log2 fold change [8],log2 fold change [9],log2 fold change [10],log2 fold change [11],log2 fold change [12],log2 fold change [13],log2 fold change [14],log2 fold change [15],log2 fold change [16],log2 fold change [17],log2 fold change [18],log2 fold change [19],log2 fold change [20]
IPO13 (UniProt O94829),-0.045,-0.018,0.05,-0.037,0.025,0.021,-0.059,-0.033,0.013,-0.062,-0.005,-0.1,0.066,0.103,-0.226,-0.281 (active),0.002,0.015,-0.026,-0.04
LONP2 (UniProt Q86WA8),0.07,-0.111,0.263,0.131,-0.021,0.065,0.168,0.067,-0.037,-0.002,-0.016,-0.023,-0.033,0.103,-0.135,0.004,-0.609 (active),-0.008,-0.271,-0.009
KCT2 (UniProt Q8NC54),0.069,0.019,0.064,0.061,-0.005,0.075,0.096,-0.005,-0.028,0.056,0.039,0.029,-0.04,-0.014,0.004,-0.118,-0.011,0.009,0.035,-0.035
MEPCE (UniProt Q7L2J0),0.063,0.064,-0.022,-0.002,0.039,-0.01,0.103,0.024,-0.049,-0.047,0.088,0.023,0.166,0.108,0.026,-0.16,0,0.098,-0.026,-0.31 (active)
KIF11 (UniProt P52732),0.042,0.032,-0.106,-0.058,0.038,0.012,-0.168,0.011,-0.017,-0.158,-0.097,-0.049,0.063,0.045,-0.024,-0.229,0.04,0.188,0.006,-0.014
IMMT isoform 4 (UniProt Q16891),-0.027,0.026,0.057,-0.006,-0.021,0.011,0.012,0.001,0.012,-0.013,0.037,-0.005,-0.015,-0.044,-0.035,-0.179,-0.013,-0.013,0.017,0.01
KDM3B (UniProt Q7LBC6),0.029,0.051,0.083,-0.019,0,0.043,0.029,-0.015,-0.03,0.008,-0.01,-0.04,-0.023,-0.018,-0.089,-0.047,0.014,-0.011,-0.018,-0.007
ILKAP (UniProt Q9H0C8),0.096,0.26,0.071,-0.02,0.126,0.011,0.022,0.088,-0.092,-0.076,-0.07,-0.016,-0.055,-0.024,-0.133,-0.078,-0.053,-0.004,0.017,0.032
KPNA4 (UniProt O00629),0.016,0.023,0.037,0.023,0.005,0.03,0.027,-0.024,0.003,0.003,0.008,-0.016,-0.057,-0.048,0.028,-0.063,-0.02,-0.001,0.041,-0.347 (active)
MAPK12 (UniProt P53778),-0.039,-0.033,-0.093,-0.053,0.008,-0.074,0.073,0.003,0.087,0.024,0.074,0.066,0.201,-0.046,0.001,0.388,-0.005,-0.004,0.207,-0.025
LUC7L3 (UniProt O95232),0.011,0.033,-0.018,0.042,-0.093,-0.02,-0.043,-0.104,-0.002,-0.037,-0.123,-0.037,-0.409 (active),-0.024,0.024,-0.04,0.007,-0.023,-0.013,0.109
LRRFIP1 (UniProt Q32MZ4),0.072,-0.045,-0.027,0.018,-0.01,0.052,-0.024,-0.042,0.056,0.041,0.014,0.019,0.027,-0.003,0.063,0.084,0.011,0,0,-0.043
MDN1 (UniProt Q9NU22),0.063,0.11,0.02,-0.025,0.144,0.037,0.02,-0.022,-0.025,0,-0.011,-0.046,-0.126,-0.015,-0.24,-0.22,-0.029,-0.009,0.006,0.005
KIF13A (UniProt Q9H1H9),0.065,-0.026,-0.031,0.017,0.056,-0.009,-0.027,-0.055,-0.043,0.072,0.045,0.042,0.047,-0.015,0.025,-0.069,0.035,-0.008,-0.01,-0.044
KTN1 (UniProt Q86UP2),-0.013,-0.007,-0.05,-0.08,0.058,-0.006,-0.04,-0.032,-0.028,-0.129,-0.066,-0.029,0.065,0.098,0,-0.343 (active),0.072,0.102,-0.019,0.071
IMMP1L (UniProt Q96LU5),0.053,-0.018,0.01,-0.017,0.104,-0.022,-0.084,-0.046,0.041,0.013,0.006,0.043,0.002,0.031,0.03,0.026,0.112,-0.033,0.06,0.199
